Data on 36 compounds can be found in PubChem BioAssay (EPA / NIEHS).

Read-out in assay [1]: E-selectin (Homo sapiens) (UniProt P16581)
Nature of the assay: BSK_SAg_Eselectin: BioMAP Diversity Plus: SAg Assay for Eselectin Biomarker Activity (AID 2283091). The note with it: primary human HUVEC with PBMC; actives raise or lower the signal. The gist of the method:
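Human umbilical vein endothelial cells co-cultured with peripheral blood mononuclear cells, SAg system. E-selectin is measured by ELISA 24 h after dosing and fitted bidirectionally against DMSO. Cytotoxicity is checked by SRB staining of parallel cultures.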

Read-out in assay [2]: Monokine induced gamma interferon (MIG), CXCL9 (gene 4283)
Kind of assay: BSK_SAg_MIG: BioMAP Diversity Plus: SAg Assay for Monokine induced gamma interferon (MIG) Biomarker Activity (AID 2283092). The note with it: primary human HUVEC with PBMC; actives raise or lower the signal. Summed up: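 ELISA readout of MIG/CXCL9; primary human umbilical vein endothelial cells co-cultured with peripheral blood mononuclear cells; 24 h post-dose; gain/loss fit vs DMSO baseline.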

Assay [3] is described as follows: BSK_SAg_PBMCCytotoxicity: PBMC Cytotoxicity Assessment in the BioMAP Diversity Plus: SAg Assay (AID 2283093).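 Further: PBMC viability measured as Alamar Blue reduction fluorescence at 546/580 nm; fitted both ways against DMSO so a hit may be loss or gain of signal.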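 On AC50: PBMC superantigen activated with SEB plus TSST-1 one hour after compound addition.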 The note with it: primary human HUVEC with PBMC. Summed up:
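Alamar Blue reduction (6 h, ex/em 546/580 nm) read after 90 h culture of PBMC pre-dosed 1 h then stimulated with SEB plus TSST-1, 20 ng/mL each. Gain or loss of signal fitted relative to DMSO.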

Read-out in assay [4]: Interleukin-8 (IL8), CXCL8 (gene 3576)
Nature of the assay: BSK_SAg_IL8: BioMAP Diversity Plus: SAg Assay for Interleukin-8 (IL8) Biomarker Activity (AID 2283094). The note with it: primary human HUVEC with PBMC; actives raise or lower the signal. The gist of the method: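 Primary human endothelial cells with PBMC, exposed 24 h; IL-8 determined by ELISA, analysed bidirectionally relative to DMSO.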

The nature of assay [5]: BSK_SAg_Proliferation: Cell Proliferation Assessment in the BioMAP Diversity Plus: SAg Assay (AID 2283095).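 Further: relative cell number as total protein by SRB absorbance in sub-confluent culture.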 The note with it: primary human HUVEC with PBMC. Summed up: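 A human primary co-culture of umbilical vein endothelium and blood mononuclear cells receives compound; relative cell number is quantified at 96 h by SRB staining and 560 nm absorbance, with DMSO-referenced bidirectional curve fitting.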

The nature of assay [6]: BSK_SAg_SRB: Viability Assessment in the BioMAP Diversity Plus: SAg Assay (AID 2283096).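 Further: cells read one day after compound addition; hits may be either gain or loss of signal compared with DMSO.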 The conditions noted are these: primary human HUVEC with PBMC. Summed up:
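SRB absorbance at 560 nm served as the viability read-out. Cells (HUVEC plus peripheral blood mononuclear cells) were TCA-fixed and stained 24 h post-dosing; activity fitted in both directions against DMSO controls.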

Values joined by “and” are separate entries in the source; they are usually repeats but may differ in a detail not shown here. Equal values may be shown once. A structure can be active in one record and inactive in another. Active and inactive are the calls of the source. How the source made its calls: active means hit-call score of the fitted dose curve at least 0.9, where 1 is the maximum; inactive means score below 0.9.

Usually AC50 stands for the concentration at which the activity in the assay is half-maximal.

Chain of E-selectin (Homo sapiens) (P16581 whole entry, looked up): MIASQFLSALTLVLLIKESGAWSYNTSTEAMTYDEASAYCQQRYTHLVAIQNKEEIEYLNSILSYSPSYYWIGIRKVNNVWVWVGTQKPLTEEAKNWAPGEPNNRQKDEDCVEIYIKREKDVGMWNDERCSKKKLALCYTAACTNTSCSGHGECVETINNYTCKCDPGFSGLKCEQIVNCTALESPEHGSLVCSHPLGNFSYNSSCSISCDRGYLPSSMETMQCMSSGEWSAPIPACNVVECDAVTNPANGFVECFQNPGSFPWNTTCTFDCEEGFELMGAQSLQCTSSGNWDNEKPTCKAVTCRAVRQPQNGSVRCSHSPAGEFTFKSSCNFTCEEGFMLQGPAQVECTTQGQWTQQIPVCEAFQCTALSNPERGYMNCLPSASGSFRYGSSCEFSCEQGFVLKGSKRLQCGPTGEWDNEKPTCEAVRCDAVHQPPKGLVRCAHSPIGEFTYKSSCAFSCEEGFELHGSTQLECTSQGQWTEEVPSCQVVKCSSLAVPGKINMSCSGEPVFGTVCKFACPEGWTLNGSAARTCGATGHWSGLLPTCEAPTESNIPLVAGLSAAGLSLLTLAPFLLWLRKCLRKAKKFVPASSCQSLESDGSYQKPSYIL

In the case of `CN(C(=O)C(F)(F)C(F)(F)C(F)(F)F)[Si](C)(C)C`, the result in assay [1], in assay [2], in assay [3], in assay [4], in assay [5] and in assay [6] was inactive.

As for `OC(O)C(F)(F)C(F)(F)F`, the outcome in assay [1], in assay [2], in assay [3], in assay [4], in assay [5] and in assay [6] was inactive.

Consider `O=C(O)C(F)(F)C(F)(F)C(F)(F)C(=O)O`, for which the outcome in assay [1], in assay [2], in assay [3], in assay [4], in assay [5] and in assay [6] was inactive.

On to `Nc1cc([N+](=O)[O-])cc(Cl)c1O`, for which the result in assay [1], in assay [2], in assay [3], in assay [4], in assay [5] and in assay [6] was inactive.

Take `NC(=O)C(F)(F)C(F)(F)C(F)(F)C(F)(F)C(F)(F)C(F)(F)C(F)(F)F`: the outcome in assay [1], in assay [2], in assay [3], in assay [4], in assay [5] and in assay [6] was inactive.

Turning to `CNS(=O)(=O)C(F)(F)C(F)(F)C(F)(F)C(F)(F)C(F)(F)C(F)(F)C(F)(F)C(F)(F)F`, the result in assay [1], in assay [2], in assay [3], in assay [4], in assay [5] and in assay [6] was inactive.

Regarding `CCOC(C=C(C)CCC=C(C)C)OCC`, the outcome in assay [1], in assay [2], in assay [3], in assay [4] and in assay [6] was inactive. Besides, in assay [5], the AC50 is 34.4 µM (active).

Take `O=S(=O)(O)CCC(F)(F)C(F)(F)C(F)(F)C(F)(F)F`: the result in assay [1], in assay [2], in assay [3], in assay [4], in assay [5] and in assay [6] was inactive.

Take `OCCCCC(F)(F)C(F)(F)C(F)(F)C(F)(F)F`: the result in assay [1], in assay [2], in assay [3], in assay [4], in assay [5] and in assay [6] was inactive.

Regarding `C=CC(=O)OCC(F)(F)C(F)(F)C(F)(F)C(F)(F)C(F)(F)C(F)(F)C(F)(F)C(F)F`, the AC50 is 30 µM (active) in assay [1]; 26.8 µM (active) and 16.6 µM (active) in assay [3]; 20.8 µM (active) in assay [4]; 36.8 µM (active) and 27.1 µM (active) in assay [5]. Also, the outcome in assay [1], in assay [2], in assay [4] and in assay [6] was inactive.

As for `Cc1cnccn1`, the outcome in assay [1], in assay [2], in assay [3], in assay [4], in assay [5] and in assay [6] was inactive.

As for `OCC(F)(F)C(F)(F)C(F)(F)C(F)(F)C(F)(F)C(F)(F)C(F)(F)C(F)(F)CO`, the result in assay [1], in assay [2], in assay [4], in assay [5] and in assay [6] was inactive. Besides, the AC50 in assay [3] is 43.8 µM (active) and 50.7 µM (active); in assay [5] it was 45.5 µM (active).

As to `O=C(O)C(F)(F)C(F)(F)C(F)(F)OC(F)(C(F)(F)F)C(F)(F)F`, the result in assay [1], in assay [2], in assay [3], in assay [4], in assay [5] and in assay [6] was inactive.

As to `NC(O)(C(F)(F)F)C(F)(F)F`, the result in assay [1], in assay [2], in assay [3], in assay [4], in assay [5] and in assay [6] was inactive.

Take `OCC(F)(F)C(F)(F)C(F)(F)C(F)(F)C(F)(F)C(F)(F)CO`: the outcome in assay [1], in assay [2], in assay [3], in assay [4], in assay [5] and in assay [6] was inactive.

With `O=C(O)C(F)(F)C(F)(F)C(F)(F)OC(F)(F)F`, the result in assay [1], in assay [2], in assay [3], in assay [4], in assay [5] and in assay [6] was inactive.

Turning to `CCN=C1C=CC(=C(c2ccc(N(CC)CC)cc2)c2ccc(N(CC)CC)cc2)c2ccccc21`, the AC50 was 1.45 µM (active) and 1.11 µM (active) in assay [1]; 1.82 µM (active) and 1.55 µM (active) in assay [2]; 2.52 µM (active) and 2.57 µM (active) in assay [3]; 1.47 µM (active) and 1.15 µM (active) in assay [4]; 419 nM (active) and 401 nM (active) in assay [5]; 1.78 µM (active) and 2.37 µM (active) in assay [6].

On to `NC(=O)C(F)(F)C(F)(F)C(F)(F)F`, for which the result in assay [1], in assay [2], in assay [3], in assay [4], in assay [5] and in assay [6] was inactive.

On to `C=CC(=O)OCCC(F)(F)C(F)(F)C(F)(F)C(F)(F)F`, for which the AC50 in assay [1] was 40.1 µM (active) and 40 µM (active); in assay [3], 30 µM (active); in assay [4] it was 33 µM (active) and 30.1 µM (active); in assay [5] it was 30 µM (active). Also, the outcome in assay [2] and in assay [6] was inactive.

For the compound `Cc1cc(C)c(O)c(C(C)(C)C)c1`, the AC50 in assay [1] is 28.8 µM (active); in assay [3], 31.7 µM (active); in assay [5] it was 31.2 µM (active); in assay [6] it was 35.1 µM (active). The result in assay [2] and in assay [4] was inactive.

Turning to `O=C(F)C1(F)C(F)(F)C(F)(F)C(F)(F)C(F)(F)C1(F)F`, the result in assay [1], in assay [2], in assay [3], in assay [4], in assay [5] and in assay [6] was inactive.

Take `OCCCC(F)(F)C(F)(F)C(F)(F)C(F)(F)C(F)(F)C(F)(F)C(F)(F)C(F)(F)F`: the AC50 in assay [1] was 52 µM (active) and 54 µM (active); in assay [2], 53.4 µM (active) and 53.2 µM (active); in assay [3] it was 17.3 µM (active) and 14.4 µM (active); in assay [4], 43.2 µM (active) and 37 µM (active); in assay [5], 10.2 µM (active) and 14.6 µM (active); in assay [6] it was 27 µM (active) and 47.8 µM (active).

In the case of `O=S(=O)(OCC(F)(F)F)C(F)(F)C(F)(F)C(F)(F)C(F)(F)F`, the result in assay [1], in assay [2], in assay [3], in assay [4], in assay [5] and in assay [6] was inactive. Also, the AC50 in assay [4] is 30 µM (active).

In the case of `OCC(O)CC(F)(F)C(F)(F)C(F)(F)C(F)(F)F` (stereo unspecified), the outcome in assay [1], in assay [2], in assay [3], in assay [4], in assay [5] and in assay [6] was inactive.

Regarding `O=S(=O)(O)CCC(F)(F)C(F)(F)C(F)(F)C(F)(F)C(F)(F)C(F)(F)C(F)(F)C(F)(F)F`, the outcome in assay [1], in assay [2], in assay [3], in assay [4], in assay [5] and in assay [6] was inactive.

With `NCC(F)(F)C(F)(F)C(F)(F)C(F)(F)C(F)(F)C(F)(F)C(F)(F)C(F)(F)F`, the result in assay [1], in assay [2], in assay [3], in assay [4], in assay [5] and in assay [6] was inactive.

`O=S(=O)(Cl)C(F)(F)C(F)(F)C(F)(F)C(F)(F)C(F)(F)C(F)(F)C(F)(F)C(F)(F)F`: the AC50 in assay [1] was 37.5 µM (active); in assay [6], 43.2 µM (active) and 55.5 µM (active). The outcome in assay [1], in assay [2], in assay [3], in assay [4] and in assay [5] was inactive.

Regarding `C[Si](Cl)(Cl)CCC(F)(F)C(F)(F)C(F)(F)C(F)(F)C(F)(F)C(F)(F)F`, the outcome in assay [1], in assay [2], in assay [3], in assay [4], in assay [5] and in assay [6] was inactive.

Consider `FC(F)(F)C(F)(F)C(F)(F)CC1CO1` (stereo unspecified), for which the result in assay [1], in assay [2], in assay [3], in assay [4], in assay [5] and in assay [6] was inactive.

Take `CCN(CC)c1ccc(N=Nc2ccccc2)cc1`: the AC50 in assay [1] was 13.8 µM (active); in assay [3], 20 µM (active); in assay [4], 29.4 µM (active); in assay [5] it was 12.7 µM (active); in assay [6], 29.5 µM (active). Also, the result in assay [2] was inactive.

Turning to `O=C=Nc1cccc2c(N=C=O)cccc12`, the result in assay [1], in assay [2], in assay [3], in assay [4], in assay [5] and in assay [6] was inactive.

Consider `CCN(CC)c1ccc2c(c1)Oc1cc(N(CC)CC)ccc1C21OC(=O)c2ccccc21`, for which the result in assay [1], in assay [2] and in assay [6] was inactive. In addition, the AC50 was 6.68 µM (active) in assay [3], 10 µM (active) in assay [4] and 10 µM (active) in assay [5].

Regarding `CO[Si](C)(CCC(F)(F)C(F)(F)C(F)(F)C(F)(F)C(F)(F)C(F)(F)F)OC`, the outcome in assay [1], in assay [2], in assay [3], in assay [4], in assay [5] and in assay [6] was inactive.

In the case of `CCN(CCO)S(=O)(=O)C(F)(F)C(F)(F)C(F)(F)C(F)(F)C(F)(F)C(F)(F)C(F)(F)C(F)(F)F`, the result in assay [1], in assay [2] and in assay [4] was inactive. The AC50 in assay [3] was 39.9 µM (active) and 22.9 µM (active); in assay [5], 23.6 µM (active) and 18.6 µM (active); in assay [6] it was 30 µM (active) and 27.9 µM (active).

As for `O=C(O)C(F)(F)C(F)(F)C(F)(F)C(F)(F)C(F)(F)C(F)(F)C(F)F`, the outcome in assay [1], in assay [2], in assay [3], in assay [4], in assay [5] and in assay [6] was inactive.

For the compound `O=C(Cl)C(F)(F)C(F)(F)C(F)(F)C(F)(F)C(F)(F)C(F)(F)C(F)(F)F`, the result in assay [1], in assay [2], in assay [3], in assay [4], in assay [5] and in assay [6] was inactive.
